Compound activity from PubChem.
An excerpt weighted towards active compounds, which were near 3.5% of everything screened.
GPR151 activ: activators of human GPR151; Q8TDV0; 1% of 650,000 active; AID 1508602; activation, % at 11.2 µM; PathHunter beta-arrestin GPR151 cells, luminescence; in the data active means activation above about 4.9%;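 further: 0% = median of compound wells and 100% = cells with positive control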
FBW7 activator: human FBW7 E3 ligase activation, primary screen; AlphaScreen FBW7–phospho-cyclin E peptide binding, activator screen; Q969H0; 0.13% of 650,000 active; normalized activity (activation), % at 26.1 µM; in the data active means normalized activity above about 1.9%;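 further: purified mutant Fbw7 with reduced substrate affinity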
Target sequence (Q969H0 whole entry, looked up): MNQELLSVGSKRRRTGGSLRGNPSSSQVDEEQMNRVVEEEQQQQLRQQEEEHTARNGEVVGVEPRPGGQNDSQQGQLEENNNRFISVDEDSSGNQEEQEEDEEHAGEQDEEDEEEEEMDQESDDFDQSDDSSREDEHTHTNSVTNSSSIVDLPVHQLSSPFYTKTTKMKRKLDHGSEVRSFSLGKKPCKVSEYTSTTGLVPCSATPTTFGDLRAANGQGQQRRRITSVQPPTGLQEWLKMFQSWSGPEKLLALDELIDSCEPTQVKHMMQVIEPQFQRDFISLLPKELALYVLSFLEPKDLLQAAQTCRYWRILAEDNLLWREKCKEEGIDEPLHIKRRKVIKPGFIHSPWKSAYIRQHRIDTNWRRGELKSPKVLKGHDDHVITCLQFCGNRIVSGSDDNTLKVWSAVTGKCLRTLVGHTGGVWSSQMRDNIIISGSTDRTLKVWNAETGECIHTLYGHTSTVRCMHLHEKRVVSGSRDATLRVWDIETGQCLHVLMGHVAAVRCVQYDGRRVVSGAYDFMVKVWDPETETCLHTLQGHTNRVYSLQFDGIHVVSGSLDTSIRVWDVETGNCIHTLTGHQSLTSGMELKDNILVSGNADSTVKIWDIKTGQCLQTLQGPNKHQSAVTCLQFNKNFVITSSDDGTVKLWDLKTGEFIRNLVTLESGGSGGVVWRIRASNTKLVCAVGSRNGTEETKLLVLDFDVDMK
TEAD-YAP block: TEAD-YAP interaction inhibition. HEK-TIYL cells, TEAD-Gal4/YAP UAS-luciferase luminescence. inhibition, % at 9.12 µM. 1.4% of 640,000 active. AID 1259422; in the data active means inhibition above about 32%;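 further: 0% = median of test compound wells and 100% = reference inhibitor wells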
MITF inh: blocks human microphthalmia-associated transcription factor; AID 1259374; 0.91% of 650,000 active; inhibition, % at 2.6 µM; AlphaScreen MITF homodimerization, bead proximity signal; in the data active means inhibition above about 50%;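 further: 0% = vehicle wells with protein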
Active calls of the source: *.

SMILES | GPR151 activ | FBW7 activator | TEAD-YAP block | MITF inh
O=C(Nc1nc2ccccc2[nH]1)c1cc(F)c(F)cc1Cl | -10.1 | 0.4 | 53.8* | 10.4
C[C@@H](C(=O)NCc1ccc(F)cc1)N1C(=O)C2CC=CCC2C1=O (some centres undefined) | 0.3 | -0.1 | 4.3 | -5.7
CCN(CC)S(=O)(=O)c1cc(C(=O)OC)ccc1Br | -0.5 | 0.0 | -8.8 | 5.9
CC1=C(C(=O)OCc2ccccc2)C(c2cn(-c3ccccc3)nc2-c2ccc(F)cc2)C(C(=O)OCc2ccccc2)=C(C)N1 | 0.8 | 1.9* | -8.5 | 33.9
Cc1onc(-c2ccccc2)c1C(=O)NC1=NCCS1 | 0.7 | -0.2 | 3.7 | 7.8
O=C(CCl)NCc1ccc2[nH]c3c(c2c1)CCCC3 | 2.0 | -0.1 | 33.6* | 15.0
CCOC(=O)c1c(/N=c2\oc3c(OC)cccc3cc2C(=O)Nc2cccc(C)c2)sc2c1CCCC2 | -1.1 | 0.1 | -1.1 | 8.9
NNC(=O)c1cc(-c2ccccc2)n(-c2ccccc2)n1 | -0.8 | -0.1 | -0.7 | -16.8
COc1cccc(NC(=O)CSc2nnc(CNC(=O)c3ccc(Cl)cc3)n2C)c1 | -1.1 | -0.1 | 2.6 | 15.3
OCc1cccc(-c2cnc3c(Nc4ccc5[nH]ccc5c4)nccn23)c1 | -4.2 | 0.3 | 7.2 | -9.8
Cc1cc(NC(=O)CN2CCN(c3cccc(Cl)c3)CC2)no1 | 2.3 | 0.0 | 0.6 | -3.8
O=[N+]([O-])c1cc2c(cc1CN1CCN(CCO)CC1)OCO2 | -0.7 | -0.1 | -0.8 | 17.7
COc1ccc(OCCOc2ccc(C)cc2[N+](=O)[O-])cc1 | 0.8 | 0.4 | -54.8 | 11.2
COc1cc(-c2ccc(NC(=O)Nc3ccccc3C)c(OC)c2)ccc1NC(=O)Nc1ccccc1C | -1.7 | 0.5 | 45.1* | 13.7
Clc1nc(NC2CCCC2)c2ccccc2n1 | -0.5 | 0.3 | 60.0* | 14.8
CC1=C/C(=N\S(=O)(=O)c2ccccc2)C(C)=CC1=O | -0.7 | 0.0 | 4.2 | -13.2
O=C(CC1C(=O)N(c2ccc(Cl)cc2)C(=S)N1CCc1ccc(Cl)cc1)Nc1ccc(F)cc1 (centres undefined) | -1.0 | 2.0* | -11.1 | 20.6
COc1ccc(/C=C2\SC(=S)N(CCC(=O)OCCN3CCOCC3)C2=O)cc1 | -0.2 | -0.1 | 53.5* | 12.2
Cc1ccc(C(=O)NCCn2cc(SCC(=O)NCC3CCCO3)c3ccccc32)cc1C (centres undefined) | 0.8 | -0.3 | 32.7* | 3.8
COc1ccccc1N1CCN(C(=O)c2c(-c3ccccc3)noc2C)CC1 | 2.1 | -0.2 | 43.6* | -3.8
CS(=O)(=O)N(CC(=O)Nc1cccc(Cl)c1)c1ccccc1 | 0.9 | 0.1 | 3.9 | 1.9
Cc1ccc(NS(=O)(=O)c2csc(C(=O)Nc3ccccc3)c2)cc1 | 0.1 | 0.2 | -12.2 | -5.1
O=C1NC(c2ccncc2)Nc2ccccc21 (centres undefined) | 0.7 | -0.4 | 8.2 | 4.7
N=C1/C(=C\c2ccc(SCc3ccco3)o2)C(=O)N=C2SC(N3CCOCC3)=NN12 | 1.0 | -0.4 | -0.6 | 62.1*
CCN(CC)CCn1c2ccccc2n2cc(-c3ccc(Cl)cc3)nc12 | -0.1 | 4.3* | 4.5 | -16.7
SMILES | GPR151 activ | FBW7 activator | TEAD-YAP block | MITF inh
COCCCNc1nc2c(S(=O)(=O)c3ccccc3)nnn2c2ccccc12 | -0.7 | 0.0 | -1.5 | 5.8
CC(=O)c1ccc(N=Cc2c(C)[nH]c3ccccc23)cc1 | -0.6 | 0.0 | 0.0 | 2.8
COc1ccc(-c2c(C#N)c(N)n3c(nc4ccccc43)c2C#N)cc1OC | 0.6 | 0.2 | 3.1 | 11.9
C=CCN(c1ccccc1)S(=O)(=O)c1ccc(F)c(C(=O)Nc2ccc(C(C)C)cc2)c1 | 1.1 | 0.2 | 35.6* | 15.7
c1cn(-c2ccc(Nc3nc4ncnc(Nc5ccc(N6CCOCC6)cc5)c4[nH]3)cc2)cn1 | -3.5 | -0.3 | 31.3 | -5.0
O=c1c(-c2cnn(-c3ccccc3)c2)coc2cc(O)ccc12 | -2.1 | 0.1 | 33.0* | -21.7
COc1ccc(C[C@@H]2NC(=O)[C@H]3CN(C(=O)c4ccc(-c5ccccc5)cc4)CCN3C2=O)cc1 | 1.6 | 1.3 | 10.0 | 20.8
CC1CCN(Cc2ccc([N+](=O)[O-])cc2)CC1 | 2.8 | -0.1 | 4.1 | 6.5
COc1ccc(-c2nc3ncnc(NCc4cccc(C(F)(F)F)c4)c3[nH]2)cc1 | -0.9 | -0.2 | 46.2* | 4.2
FC(F)(F)c1cccc(N2CCN(Cc3cccnc3)CC2)c1 | -0.8 | -0.1 | 6.8 | 45.6
CC(C)C(=O)Nc1cccc(C(=O)Nc2cccc(O)c2)c1 | -2.4 | 0.7 | 58.7* | 13.9
CC(C)(C)c1ccc(COCCn2cc(-c3ccncn3)cn2)cc1 | 1.5 | 0.1 | -5.8 | 17.2
Cc1cc(Nc2ccc(N3CCOCC3)cc2)nc(Nc2ccccc2)n1 | 3.7 | -0.2 | 66.1* | 3.5
Clc1ccc2nc(-c3ccccc3)cn2c1 | -9.3 | 0.2 | 76.8* | 12.0
Cc1cc(/C=N\NC(=O)c2ccccc2O)c(C)n1-c1ccncc1 | 3.2 | -0.1 | -25.9 | -5.5
COC(=O)c1c(C)oc2ccc(NS(=O)(=O)c3ccc(C(C)(C)C)cc3)cc12 | 0.3 | 0.0 | 28.5 | 7.6
CCCOc1ccc(C2NC(=O)NC(C)=C2C(=O)OC(C(F)(F)F)C(F)(F)F)cc1 (centres undefined) | 1.2 | 2.1* | 7.5 | 16.5
CC(C)n1c(Nc2ccncc2)nc2c(Nc3ccc(Oc4ccccc4)cc3)ncnc21 | -0.9 | 0.1 | 45.2* | 19.5
O=C1c2ccc(Oc3cccc(N4C(=O)c5ccc([N+](=O)[O-])cc5C4=O)c3)cc2C(=O)N1c1ccccc1 | 0.1 | 0.4 | 8.1 | 12.4
Cc1cccc(C2=N/C(=C/c3coc4ccc(Cl)cc4c3=O)C(=O)O2)c1 | -1.4 | 0.0 | 5.1 | -6.1
O=C(NC1CC1)c1ccc(-c2nc(NCCO)c3ncn(-c4ccsc4)c3n2)cc1 | 1.6 | 0.2 | 55.1* | -57.6
Cn1c(=O)[nH]c(=O)c2c1ncn2CC(=O)NN | -0.7 | 2.4* | -5.7 | 5.2
OCc1cccc(-c2cnn3c(N4CCC[C@H]4CO)ccnc23)c1 | 1.5 | -0.3 | 66.3* | -15.1
O=[N+]([O-])c1ccccc1N/C(=N/S(=O)(=O)c1ccccc1)c1ccccc1 | -0.3 | -0.4 | 2.4 | -11.9
CC(CS(=O)(=O)c1ccc2ccccc2c1)N1CCCCC1 (centres undefined) | 0.8 | 0.3 | 33.1* | -6.2
SMILES | GPR151 activ | FBW7 activator | TEAD-YAP block | MITF inh
O=C(O)c1ccc2c(c1)C1C=CCC1C(c1ccc(F)cc1)N2 (centres undefined) | 1.5 | -0.7 | 0.0 | 29.6
O=C(O)CCC(=O)Nc1ccc(-c2nc3cc4ccccc4cc3[nH]2)cc1 | -0.4 | -0.1 | -33.2 | -2.1
Cc1ccc(/C=C2/SC(=S)N(CN3CCOCC3)C2=O)o1 | -1.1 | -0.5 | 0.8 | 78.4*
COc1ccc(I)cc1S(=O)(=O)N1CCN(Cc2ccccc2)CC1 | 1.2 | 0.0 | 3.6 | 2.7
CCCCc1ccc(C(=O)Oc2ccc(-c3ccc(CCC)cn3)cc2)cc1 | 0.0 | 0.3 | 69.7* | -3.8
CC(=O)c1ccc(C(=O)Nc2nc3c(s2)CCCC3)cc1 | -1.0 | -0.1 | 65.0* | 3.6
O=C(NCc1ccc(F)cc1)c1ccc(N2CC3CC(C2)c2cccc(=O)n2C3)c(NC(=O)c2ccc(F)cc2)c1 (centres undefined) | 1.3 | 0.1 | 83.7* | 3.2
COCCCNc1nccn2c(-c3cccc(NC(C)=O)c3)cnc12 | -4.9 | 0.4 | 90.3* | 17.2
CCCCC(=O)OCCCN1C(=O)c2cccc3c(N4CCCCC4)ccc(c23)C1=O | 0.6 | 0.0 | -0.4 | -1.7
